Data from PubChem BioAssay AID485297 (National Center for Advancing Translational Sciences (NCATS), 2010).
The whole screen tested about 320,000 compounds, of which about 9,100 (2.8%) were called active. Entries that show only a call come without a potency. Inconclusive results (about 3%) are left out. Calls come from the whole dose curve; as a rule, active = well fitted activation curve with a large enough effect; inconclusive = small, poorly fitted or top-dose-only effect; inactive = no such curve, though single readings can be large or run the other way. This excerpt belongs to a sample that is enriched for actives.

Assay: qHTS Assay for Rab9 Promoter Activators; note: nearly all actives have a fitted effect of over 60% in size
Conditions: Huh7 Rab9 promoter-luciferase reporter, luminescence, 24 h; series mostly up to 9.22 µM
Text: NIH Chemical Genomics Center [NCGC] NIH Molecular Libraries Probe Production centers Network [MLPCN] MLPCN Grant: MH089537-01 Assay Submitter (PI): Yiannis A. Ioannou NCGC Assay Overview: Niemann Pick Type C (NPC) is a rare neurodegenerative lipidosis that is characterized by lipid storage in the endosomal/lysosomal system. Treatment modalities for this devastating disease are currently non-existent due to the severe obstacles associated with accessing the central nervous system with proteins or genes (Ioannou, 2000). We have developed a new paradigm, termed "Orphan Receptor Bypass Therapy" (ORByT), to address these disorders. This paradigm posits the existence of endogenous "suppressor" proteins whose expression can dramatically improve LSD pathogenesis. The goal is the identification/discovery of small chemical compounds that can modulate the expression of these proteins and provide a new treatment modality for these devastating disorders. One such protein whose overexpression reverses aspects of the NPC phenotype is Rab9. We have developed and optimized a cell based luciferase reporter assay in 1536 well format for the identification of up-regulators of the Rab9 promoter.
The Rab9 promoter is cloned in front of the luciferase reporter gene, therefore […] promoter activation results in luciferase expression. Frozen stock of the Rab9 promoter transfected Huh7 cells were obtained from the laboratory of Dr. Yiannis Ioannou (The Mount Sinai School of Medicine, New York, NY). Cells were propagated and maintained at NCGC in medium containing RPMI-1640 supplemented with 10% FBS, 2mM L-glutamine, and 50ug/ml penicillin/streptomycin. Cells were harvested in and plated for assays in OP-MEM I reduced-serum medium supplemented with 10% FBS. The Amplite luciferase reporter gene assay kit was purchased from ABD Bioquest and prepared/stored according to manufacturers recommendations. qHTS Assay Setup: 1.Dispensed 5ul of Huh7 cells stably expressing Rab9-luciferase at a density of 1500 cells per well 1536-well plates. 2.Incubate cells at 37C, 5% CO2, and 95% humidity for 2 hours. 3.Transferred 23nl per well of compound in DMSO solution. 4.Incubated at 37C, 5% CO2, and 95% humidity for 24 hours. 5.Dispensed 3ul per well of Amplite reagent(ABD Bioquest) per well. 6.Incubate at ambient for 10 minutes. 7.Read using the luminescence protocol on the ViewLux plate reader (Perkin Elmer).
Potency is the fitted concentration of half-maximal effect.

Q: Which Potency does the source give for `CN(C)C(=O)Oc1ccc2c(c1)O/C(=C\c1ccccc1)C2=O` here?
A: 1.41 µM (active)

Q: For `CCOC(=O)c1c(-c2ccccc2)oc2ccc(OC(=O)N(C)C)cc12`, which Potency is on record?
A: inactive

Q: With `CC(=O)c1c(O)c(C)c(O)c(Cc2c(O)c3c(c(C(=O)/C=C/c4ccccc4)c2O)OC(C)(C)C=C3)c1O` as the compound, how does the Potency read?
A: inactive

Q: Which Potency does the source give for `CC(C)(C)c1ccc(OC(=O)N2CCCCC2)cc1` here?
A: 3.16 µM (active)

Q: Which Potency does the source give for `C[C@@H]1C[C@@H]2O[C@H]2/C=C\C=C\C(=O)Cc2c(Cl)c(O)cc(O)c2C(=O)O1` here?
A: inactive

Q: Which Potency does the source give for `CNCC[C@H](Oc1ccc(C(F)(F)F)cc1)c1ccccc1` here?
A: inactive

Q: For `c1ccc2c(c1)[I+]c1ccccc1-2`, which Potency is on record?
A: inactive

Q: Which Potency does the source give for `CN1CCN(C(=O)COc2ccc(C(C)(C)C)cc2Br)CC1` here?
A: inactive

Q: For `CN(C)C(=O)Oc1ccc(OCc2cccc[n+]2C)cc1`, which Potency is on record?
A: inactive

Q: Which Potency does the source give for `O=C(Nc1cccc(OC(=O)N2CCCCC2)c1)N1CCOCC1` here?
A: inactive
